Results on nine molecules are retold here after PubChem BioAssay (NCI).

What all share (assay): NCI-60 one-dose screen, 48 h (100 = growth as untreated, 0 = no growth, -100 = all killed)
One assay concerns HCT-15 colon. The settings on record: 10 µM unless noted.
The next assay relates to HT29 colon. The settings on record: 10 µM unless noted.
A further assay has as its system SNB-75 CNS. The conditions noted are these: 10 µM unless noted.
The next assay concerns SNB-19 CNS. The conditions noted are these: 10 µM unless noted.
Another assay relates to U251 CNS. The conditions noted are these: 10 µM unless noted.
The subject of the next assay is PC-3 prostate. The conditions noted are these: 10 µM unless noted.
For a further assay, the system named is SK-MEL-5 melanoma. The settings on record: 10 µM unless noted.
The next assay has as its system UACC-62 melanoma. The conditions noted are these: 10 µM unless noted.
The subject of a further assay is LOX IMVI melanoma. The settings on record: 10 µM unless noted.
The next assay has as its system SK-MEL-28 melanoma. The conditions noted are these: 10 µM unless noted.
The test system of the next assay is SK-MEL-2 melanoma. The conditions noted are these: 10 µM unless noted.
In a further assay the test system is SN12C renal. The conditions noted are these: 10 µM unless noted.
Another assay relates to UO-31 renal. The settings on record: 10 µM unless noted.
The test system of another assay is TK-10 renal. The conditions noted are these: 10 µM unless noted.
For another assay, the system named is ACHN renal. The settings on record: 10 µM unless noted.
For the next assay, the system named is A498 renal. The settings on record: 10 µM unless noted.
The subject of the next assay is CCRF-CEM leukemia. The settings on record: 10 µM.
The subject of a further assay is MOLT-4 leukemia. The conditions noted are these: 10 µM unless noted.
For another assay, the system named is CAKI-1 renal. The settings on record: 10 µM unless noted.

The panel holds about 83,000 compounds, 20% with a hit somewhere; the sample as a whole holds those more often.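 How to read the values: 0–100, growth inhibition (40 = 60% inhibited); 0, no net growth; -100 to 0, cell death (-40 = 40% of starting cells died; -100 = all dead).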 A number with no mark means an inactive call. The source made the active and inactive calls. The calls were made as follows: active = growth percent below 10; inactive = the rest.

In the case of `CCCCS(=O)(=O)c1cc(Nc2ccc(O)c3c2C(=O)c2ccccc2C3=O)ccc1C`, the growth in the assay with HCT-15 colon was 66.8%; with HT29 colon, 51.5%; in the assay on SNB-75 CNS it was 106%; with SNB-19 CNS, 66.7%; with U251 CNS, 80.7%; in the assay with PC-3 prostate, 80.7%. Besides, the growth is -13.5% (active) in the assay on SK-MEL-5 melanoma; 32.8% in the assay on UACC-62 melanoma; 51.5% in the assay with LOX IMVI melanoma; 71.5% in the assay with SK-MEL-28 melanoma; 92.5% in the assay on SK-MEL-2 melanoma; 71.5% in the assay with SN12C renal. Besides, the growth was 54.8% in the assay with UO-31 renal; 116% in the assay on TK-10 renal; 92.2% with ACHN renal; 126% in the assay with A498 renal; 59.7% in the assay with CCRF-CEM leukemia; 61.2% in the assay with MOLT-4 leukemia.

On to `CCC(C)CC(N)O` (centres undefined), for which the growth in the assay with HCT-15 colon was 103%; in the assay on HT29 colon, 111%; in the assay with SNB-75 CNS, 106%; with SNB-19 CNS it was 106%; with U251 CNS, 106%; with PC-3 prostate, 111%. The growth in the assay with SK-MEL-5 melanoma is 99.9%; in the assay on UACC-62 melanoma it was 104%; in the assay with LOX IMVI melanoma, 110%; in the assay on SK-MEL-28 melanoma it was 102%; in the assay on SK-MEL-2 melanoma, 128%; with SN12C renal, 109%. Also, the growth in the assay on UO-31 renal was 101%; in the assay with TK-10 renal it was 99%; in the assay with ACHN renal, 106%; with CAKI-1 renal it was 110%; in the assay on CCRF-CEM leukemia, 115%; in the assay on MOLT-4 leukemia, 106%.

For `CC1(C)N=C(N)N=C(N)N1c1cccc(CCCCOc2ccccc2)c1`, the growth in the assay with HCT-15 colon is 58.5%; in the assay on HT29 colon it was 11.3%; with SNB-75 CNS, 60.8%; with SNB-19 CNS it was 32.4%; in the assay on U251 CNS, 11.4%; with PC-3 prostate, -6.9% (active). The growth is 17.9% with SK-MEL-5 melanoma; 20.8% with UACC-62 melanoma; 15.9% in the assay on LOX IMVI melanoma; 39.3% in the assay with SK-MEL-28 melanoma; 70.7% in the assay on SK-MEL-2 melanoma; 84.2% with UO-31 renal. Moreover, the growth in the assay with TK-10 renal is 24%; in the assay on ACHN renal, 35.1%; in the assay on CAKI-1 renal it was 67.7%; in the assay on A498 renal it was 49.7%; with CCRF-CEM leukemia, 13.2%; with MOLT-4 leukemia, 14.1%.

As for `CCCC[N+](C)(N)CCCC`, the growth in the assay with HCT-15 colon is 98%; in the assay with HT29 colon, 101%; in the assay on SNB-75 CNS, 93.3%; in the assay with SNB-19 CNS it was 104%; with U251 CNS it was 106%; in the assay on PC-3 prostate, 90.5%. Further, the growth was 108% with SK-MEL-5 melanoma; 105% in the assay with UACC-62 melanoma; 87.3% with LOX IMVI melanoma; 109% in the assay with SK-MEL-28 melanoma; 108% in the assay with SK-MEL-2 melanoma; 104% in the assay on SN12C renal. The growth in the assay with UO-31 renal was 91.7%; in the assay with TK-10 renal, 109%; in the assay on CAKI-1 renal, 94.4%; in the assay with A498 renal it was 115%; with MOLT-4 leukemia, 94.6%.

For the molecule `CSCc1ncc(-c2ccc(C(F)(F)F)cc2)c(NC2CCCCCC2)n1`, the growth in the assay with HCT-15 colon was 64.9% [25 µM]; in the assay with HT29 colon, 64.9% [25 µM]; in the assay with SNB-75 CNS, 71.6% [25 µM]; with SNB-19 CNS, 73.1% [25 µM]; in the assay with U251 CNS it was 68.5% [25 µM]; with PC-3 prostate, -5.89% [25 µM] (active). Also, the growth with SK-MEL-5 melanoma was 78.6% [25 µM]; with UACC-62 melanoma, 70.2% [25 µM]; in the assay on LOX IMVI melanoma it was 82.7% [25 µM]; with SK-MEL-28 melanoma, 95.6% [25 µM]; with SK-MEL-2 melanoma, 57.5% [25 µM]; with SN12C renal it was 83.2% [25 µM]. For the same molecule, the growth was 51.9% [25 µM] in the assay with UO-31 renal; 97% [25 µM] in the assay with TK-10 renal; 25.1% [25 µM] in the assay with CAKI-1 renal; 60.8% [25 µM] in the assay on A498 renal; 23% [25 µM] in the assay on MOLT-4 leukemia.

Consider `COC(=O)/C=C1/CCCCC1(C)C(=O)OC` (centres undefined), for which the growth in the assay on HCT-15 colon is 93.1%; in the assay with HT29 colon, 102%; in the assay on SNB-75 CNS, 91.6%; in the assay on SNB-19 CNS, 102%; with U251 CNS, 97.2%; in the assay with PC-3 prostate, 102%. The growth in the assay on SK-MEL-5 melanoma is 112%; in the assay with UACC-62 melanoma, 106%; in the assay on LOX IMVI melanoma it was 102%; in the assay with SK-MEL-28 melanoma, 100%; in the assay with SK-MEL-2 melanoma, 108%; with SN12C renal, 101%. In addition, the growth is 95.3% in the assay with UO-31 renal; 104% in the assay on TK-10 renal; 112% with ACHN renal; 107% in the assay on CAKI-1 renal; 107% in the assay on A498 renal; 99.6% with MOLT-4 leukemia.

Regarding `CCCCCCCCCCCCOC(=N)N(C)C`, the growth is 96.7% in the assay with HCT-15 colon; 102% in the assay with HT29 colon; 85.8% in the assay with SNB-75 CNS; 96.1% with SNB-19 CNS; 94.8% with U251 CNS; 91.4% in the assay on PC-3 prostate. Further, the growth is 109% in the assay with SK-MEL-5 melanoma; 93.9% in the assay on UACC-62 melanoma; 74.2% in the assay on LOX IMVI melanoma; 106% with SK-MEL-28 melanoma; 95.8% in the assay on SK-MEL-2 melanoma; 101% with SN12C renal. The growth was 91% in the assay on UO-31 renal; 94% in the assay with TK-10 renal; 93.6% with ACHN renal; 80.7% in the assay on CAKI-1 renal; 103% in the assay with A498 renal; 93.5% in the assay with MOLT-4 leukemia.

Take `CCCCN(CCCC)c1ccc(C(=O)O)cc1`: the growth in the assay with HCT-15 colon is 97.3%; in the assay on HT29 colon, 108%; in the assay on SNB-75 CNS it was 83.2%; with SNB-19 CNS, 84.8%; in the assay on U251 CNS, 100%; in the assay on PC-3 prostate it was 102%. The growth in the assay with SK-MEL-5 melanoma was 100%; in the assay with UACC-62 melanoma, 103%; in the assay with LOX IMVI melanoma, 99.4%; in the assay on SK-MEL-28 melanoma it was 107%; with SK-MEL-2 melanoma, 83.5%; in the assay with SN12C renal, 97.9%. The growth was 82.9% in the assay on UO-31 renal; 86.3% in the assay on TK-10 renal; 105% in the assay on ACHN renal; 103% with CAKI-1 renal; 99% in the assay on MOLT-4 leukemia.

As to `CCOc1ccc(N(C)c2ccc(/C=C/C3=[N+](C)c4ccccc4C3(C)C)cc2)cc1`, the growth is 18.9% in the assay on HCT-15 colon; -25.1% (active) in the assay on HT29 colon; 41.6% with SNB-75 CNS; 26.8% in the assay with SNB-19 CNS; -82.8% (active) in the assay on U251 CNS; 0.484% (active) in the assay with PC-3 prostate. Further, the growth was 2.07% (active) with SK-MEL-5 melanoma; 28.5% with UACC-62 melanoma; -48.1% (active) with LOX IMVI melanoma; 19% in the assay on SK-MEL-28 melanoma; -45.9% (active) with SK-MEL-2 melanoma; 2.99% (active) in the assay with SN12C renal. In addition, the growth was 3.71% (active) in the assay on UO-31 renal; -16.1% (active) with TK-10 renal; -95.9% (active) in the assay on ACHN renal; -2.85% (active) in the assay on CAKI-1 renal; 42.6% in the assay with A498 renal; -25.4% (active) in the assay on MOLT-4 leukemia.
